# Source: PubChem BioAssay (EPA / NIEHS)
# Inconclusive results are not listed. Calls of active or inactive are those of the source. The calls were made as follows, unless noted: active = hit-call score of the fitted dose curve at least 0.9, where 1 is the maximum; inconclusive = response in the unintended direction; inactive = score below 0.9.
# Experiments:
# [1] = read-out: UDP glucuronosyltransferase (UGT1A6), UGT1A6 (gene 54578); assay: LTEA_HepaRG_UGT1A6: Life Technologies and Expression Analysis (LTEA) Assay for UDP glucuronosyltransferase (UGT1A6) using HepaRG (AID 2283539; active = hit-call score of the fitted dose curve at least 0.9, where 1 is the maximum; inactive = score below 0.9); settings: mRNA level, 48 h; actives raise or lower the signal
# In short: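 Endpoint is UGT1A6 transcript induction or loss in a human liver cell line, quantified by TaqMan qRT-PCR 48 h after dosing. Concentrations ran from 100 uM downward in half-log steps in 0.5% DMSO; activity was fitted in both directions versus vehicle.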
# [2] = read-out: X-box binding protein 1 (XBP1), XBP1 (gene 7494); assay: LTEA_HepaRG_XBP1: Life Technologies and Expression Analysis (LTEA) Assay for X-box binding protein 1 (XBP1) using HepaRG (AID 2283540; active = hit-call score of the fitted dose curve at least 0.9, where 1 is the maximum; inactive = score below 0.9); settings: mRNA level, 48 h; actives raise or lower the signal
# In short: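 Human HepaRG monolayers receive test chemical for 48 h across an eight-point half-log series starting at 100 uM. XBP1 mRNA gain or loss is scored against DMSO by qRT-PCR.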
# [3] = LTEA_HepaRG_LDH_cytotoxicity: Cytotoxicity Assessment in the Life Technologies and Expression Analysis (LTEA) Assay (AID 2283563)
# In short: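 Human HepaRG hepatic cells are treated with test chemicals for 48 h at up to 100 uM in 0.5% DMSO. Cytotoxicity is scored from medium LDH against the vehicle control.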
# [4] = Tanguay_ZF_120hpf_MORT_legacy: (Legacy) Oregon State University Tanguay Lab 120 Hour Post-fertilization zebrafish Assay for Mortality (AID 2283633)
# In short: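 Mortality endpoint from a multiplexed whole-embryo zebrafish screen. Dechorionated wild-type embryos received compound at 6 hpf and remained under static exposure at 28C until 120 hpf, with death noted as a present/absent call.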
# [5] = Tanguay_ZF_120hpf_YSE_legacy: (Legacy) Oregon State University Tanguay Lab 120 Hour Post-fertilization zebrafish Assay for Yolk Sac Edema (AID 2283634)
# In short: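 Readout: presence or absence of yolk sac edema at 120 hpf, fitted upward against DMSO controls. Exposure ran statically from 6 hpf in dechorionated embryos kept at 28C.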
# [6] = Tanguay_ZF_120hpf_AXIS_legacy: (Legacy) Oregon State University Tanguay Lab 120 Hour Post-fertilization zebrafish Assay for Body Axis Malformation (AID 2283635)
# In short: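 Static 6–120 hpf chemical exposure of dechorionated wild-type 5D zebrafish, one per well at 28C; morphology endpoint scored binary at 120 hpf relative to DMSO control.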
# [7] = Tanguay_ZF_120hpf_EYE_legacy: (Legacy) Oregon State University Tanguay Lab 120 Hour Post-fertilization zebrafish Assay for Eye Malformation (AID 2283636)
# In short: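 Read-out is binary presence or absence of eye malformation, scored by brightfield microscopy at 120 hpf. Single larvae were exposed from 6 hpf in embryo medium containing 0.64% DMSO, with DMSO as baseline.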
# [8] = Tanguay_ZF_120hpf_SNOU_legacy: (Legacy) Oregon State University Tanguay Lab 120 Hour Post-fertilization zebrafish Assay for Snout Malformation (AID 2283637)
# In short: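 Snout malformation read as a yes/no call on brightfield images of 120 hpf larvae (Tropical 5D strain). Static exposure began at 6 hpf on dechorionated embryos in 0.64% DMSO, with gain of signal analysed versus DMSO controls.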
# [9] = Tanguay_ZF_120hpf_JAW_legacy: (Legacy) Oregon State University Tanguay Lab 120 Hour Post-fertilization zebrafish Assay for Jaw Malformation (AID 2283638)
# In short: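 Static waterborne exposure of dechorionated wild-type (Tropical 5D) zebrafish from 6 to 120 hpf at 28C, 0.64% DMSO vehicle; 5uM trimethyltin chloride served as positive control. Jaw morphology recorded as binary at 120 hpf.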
# [10] = Tanguay_ZF_120hpf_OTIC_legacy: (Legacy) Oregon State University Tanguay Lab 120 Hour Post-fertilization zebrafish Assay for Otic Vesicle Malformation (AID 2283639)
# In short: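 Embryos from 5D wild-type adults exposed in plates; DMSO 0.64% v/v final. Sealed, light-protected, 28C, static to 120 hpf. Otic vesicle malformation recorded as binary endpoint; gain-of-signal fitted vs DMSO.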
# [11] = Tanguay_ZF_120hpf_PE_legacy: (Legacy) Oregon State University Tanguay Lab 120 Hour Post-fertilization zebrafish Assay for Pericardial Edema (AID 2283640)
# In short: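 Read-out is the presence or absence of pericardial edema at 120 hpf under brightfield, with gain of signal fitted against DMSO controls. Larvae (5D wild-type) were statically exposed at 28C with 0.64% final DMSO.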
# [12] = Tanguay_ZF_120hpf_BRAI_legacy: (Legacy) Oregon State University Tanguay Lab 120 Hour Post-fertilization zebrafish Assay for Brain Malformation (AID 2283641)
# In short: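 Brain malformation in Tropical 5D zebrafish was recorded as a binary endpoint after static compound exposure from early development to 120 hpf at 28C. Activity was analysed against DMSO as negative control.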
# [13] = Tanguay_ZF_120hpf_SOMI_legacy: (Legacy) Oregon State University Tanguay Lab 120 Hour Post-fertilization zebrafish Assay for Somite Malformation (AID 2283647)
# In short: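 5D WT zebrafish; chorion removed 4 hpf; 1 embryo/well from 6 hpf; static exposure to 120 hpf, 28C, 0.64% DMSO final. Endpoint: somite malformation, binary, brightfield. Mortality excluded.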
# [14] = Tanguay_ZF_120hpf_PFIN_legacy: (Legacy) Oregon State University Tanguay Lab 120 Hour Post-fertilization zebrafish Assay for Pectoral Fin Malformation (AID 2283648);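 also: each larva judged yes or no for fin defect by brightfield with dead larvae skipped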
# In short: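 5D WT zebrafish; pronase dechorionation 4 hpf; 1 embryo/well at 6 hpf; static exposure to 120 hpf, 28C, sealed, foil-covered; final DMSO 0.64% v/v; 5 uM trimethyltin chloride positive control; fin defect scored yes/no.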
# [15] = Tanguay_ZF_120hpf_CFIN_legacy: (Legacy) Oregon State University Tanguay Lab 120 Hour Post-fertilization zebrafish Assay for Caudal Fin Malformation (AID 2283649)
# In short: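 Embryos were collected from Tropical 5D wild-type adults and dechorionated at 4 hpf. At 6 hpf each was exposed, one per well, at 0.64% DMSO and 28C. At 120 hpf fin morphology was scored; dead embryos were excluded.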
# [16] = Tanguay_ZF_120hpf_SWIM_legacy: (Legacy) Oregon State University Tanguay Lab 120 Hour Post-fertilization zebrafish Assay for Swim Bladder Malformation (AID 2283654);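 also: swim bladder malformation in each larva scored yes or no under brightfield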
# In short: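 Embryos lacking chorions were exposed individually and statically to test chemical from 6 to 120 hpf at 28C, with 0.64% DMSO as vehicle. At 120 hpf, swim bladder malformation was recorded as present or absent by brightfield microscopy.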
# [17] = Tanguay_ZF_120hpf_TRUN_legacy: (Legacy) Oregon State University Tanguay Lab 120 Hour Post-fertilization zebrafish Assay for Truncated Body (AID 2283655)
# In short: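 5D wild-type larvae; pronase dechorionation; static exposure 6→120 hpf, 28C; DMSO 0.64% final; 5uM trimethyltin chloride positive control. Readout: presence/absence of truncated body, analyzed relative to DMSO.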
# [18] = Tanguay_ZF_120hpf_NC_legacy: (Legacy) Oregon State University Tanguay Lab 120 Hour Post-fertilization zebrafish Assay for Notochord and Tail Malformation (AID 2283656)
# In short: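 Dechorionated Tropical 5D wild-type zebrafish embryos, one per well from 6 hpf, statically exposed to 120 hpf at 28C in 0.64% DMSO final. Notochord distortion scored present/absent by brightfield; dead embryos excluded.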
# [19] = Tanguay_ZF_120hpf_TR_legacy: (Legacy) Oregon State University Tanguay Lab 120 Hour Post-fertilization zebrafish Assay for Touch Response (AID 2283667)
# In short: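 5D WT embryos; static exposure to 120 hpf, 28C, sealed/dark; DMSO 0.64% v/v final. TR scored present/absent; dead embryos excluded. Pos ctrl 5uM trimethyltin chloride.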
# [20] = Tanguay_ZF_120hpf_ActivityScore_legacy: (Legacy) Oregon State University Tanguay Lab 120 Hour Post-fertilization zebrafish Assay Score for Activity (AID 2283742)
# In short: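 Embryos are staged, enzymatically dechorionated at 4 hpf, placed individually at 6 hpf, then held in test chemical (0.64% DMSO) at 28C until 120 hpf. Mortality and malformations are scored by brightfield, with non-mortality endpoints skipped for dead embryos.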
smiles,measurement,setting,value
O=C(CCl)c1ccccc1,outcome,[1],inactive
same,outcome,[2],inactive
same,outcome,[3],inactive
same,outcome,[4],inactive
same,outcome,[5],inactive
same,outcome,[6],inactive
same,outcome,[7],inactive
same,outcome,[8],inactive
same,outcome,[9],inactive
same,outcome,[10],inactive
same,outcome,[11],inactive
same,outcome,[12],inactive
same,outcome,[13],inactive
same,outcome,[14],inactive
same,outcome,[15],inactive
same,outcome,[16],inactive
same,outcome,[17],inactive
same,outcome,[18],inactive
same,outcome,[19],inactive
same,AC50,[20],1450 nM (active)
N#CCCCCC#N,outcome,[1],inactive
same,outcome,[2],inactive
same,outcome,[3],inactive
same,outcome,[4],inactive
same,outcome,[5],inactive
same,outcome,[6],inactive
same,outcome,[7],inactive
same,outcome,[8],inactive
same,outcome,[9],inactive
same,outcome,[10],inactive
same,outcome,[11],inactive
same,outcome,[12],inactive
same,outcome,[13],inactive
same,outcome,[14],inactive
same,outcome,[15],inactive
same,outcome,[16],inactive
same,outcome,[17],inactive
same,outcome,[18],inactive
same,outcome,[19],inactive
same,outcome,[20],inactive
O=[N+]([O-])c1ccc(Cl)cc1,outcome,[1],inactive
same,outcome,[2],inactive
same,outcome,[3],inactive
same,outcome,[4],inactive
same,outcome,[5],inactive
same,outcome,[6],inactive
same,outcome,[7],inactive
same,outcome,[8],inactive
same,outcome,[9],inactive
same,outcome,[10],inactive
same,outcome,[11],inactive
same,outcome,[12],inactive
same,outcome,[13],inactive
same,outcome,[14],inactive
same,outcome,[15],inactive
same,outcome,[16],inactive
same,outcome,[17],inactive
same,outcome,[18],inactive
same,outcome,[19],inactive
same,outcome,[20],inactive
